Drawing on PubChem BioAssay (Tox21), this text covers Potency for 26 compounds.

Test [1] is described as follows: A CellTox Green Cytotoxicity Assay to monitor cytotoxicity in HEK293 cells - 32 hour (AID 1224881). Note: nearly all actives have a fitted effect of over 40% in size. The method in brief: (§1)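 Nonlytic real-time cytotoxicity: HEK293 + CellTox Green reagent plated, 5 h preincubation, pintool compound addition (23 nL in DMSO), 37 C for 40 h, fluorescence measured at successive time points.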
A short description of test [2]: A CellTox Green Cytotoxicity Assay to monitor cytotoxicity in HepG2 cells - 0 hour (AID 1224882). Note: nearly all actives have a fitted effect of over 35% in size. Summed up:
(§2)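 Read-out is fluorescence of a cyanine dye excluded from live cells that stains DNA of dead HepG2 cells, with signal proportional to cytotoxicity. Plates were read at 0, 8, 16, 24, 32 and 40 h after compound addition.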

Test [3] is described as follows: A CellTox Green Cytotoxicity Assay to monitor cytotoxicity in HepG2 cells - 32 hour (AID 1224883). Note: nearly all actives have a fitted effect of over 50% in size. Summed up: as §2
The nature of test [4]: A CellTox Green Cytotoxicity Assay to monitor cytotoxicity in HEK293 cells - 8 hour (AID 1224884). Note: nearly all actives have a fitted effect of over 35% in size. The method in brief:
as §1

A short description of test [5]: qHTS RealTime-Glo MT Cell Viability Assay in HepG2 cells - 16 hour (AID 1224885). Note: nearly all actives have a fitted effect of over 50% in size. Summed up:
(§3)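 HepG2 cells (600/well) were dispensed with RealTime-Glo reagents, incubated 5 h at 37 °C, then treated with compounds in DMSO for up to 40 h. Nonlytic NanoLuc luminescence reflecting viable cells was read at each stated time point.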
For orientation: In qHTS, concentration-response curves come from the screen itself.

A short description of test [6]: qHTS RealTime-Glo MT Cell Viability Assay in HEK293 cells - 8 hour (AID 1224887). Note: top concentration of the series differs between compounds; nearly all actives have a fitted effect of over 50% in size. The method in brief:
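Cells were seeded together with NanoLuc luciferase and a prosubstrate that viable cells reduce to a luciferase substrate. After a 5 h incubation at 37 C/5% CO2, compounds were added and luminescence was measured repeatedly during 40 h of treatment.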

Test [7] can be described thus: A CellTox Green Cytotoxicity Assay to monitor cytotoxicity in HEK293 cells - 16 hour (AID 1224888). Note: nearly all actives have a fitted effect of over 35% in size. The method in brief:
as §1

Test [8] can be described thus: qHTS RealTime-Glo MT Cell Viability Assay in HepG2 cells - 0 hour (AID 1224889). Note: nearly all actives have a fitted effect of over 50% in size. Note: potency is the fitted concentration of half-maximal effect. The method in brief:
as §3

A short description of test [9]: A CellTox Green Cytotoxicity Assay to monitor cytotoxicity in HepG2 cells - 8 hour (AID 1224890). Note: nearly all actives have a fitted effect of over 45% in size. Summed up:
as §2

Test [10] in a line: qHTS RealTime-Glo MT Cell Viability Assay in HEK293 cells - 24 hour (AID 1224886). The method in brief:
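HEK293 cells seeded with NanoLuc/prosubstrate reagent, rested 5 h at 37 C, then dosed and kept at 37 C up to 40 h. Nonlytic real-time luminescence from viable cells read at 0, 8, 16, 24, 32 and 40 h.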

Records with an inconclusive call do not appear. Activity calls are given as the source filed them. Calls come from the whole dose curve; as a rule, active = well fitted curve in the direction sought with a large enough effect in the repeat runs; inconclusive = weak or mixed curves; inactive = no such curve, though single readings can be large; an effect the other way counts as inactive or inconclusive.

`N=C(N)c1ccc2cc(OC(=O)c3ccc(N=C(N)N)cc3)ccc2c1`: the Potency result in [1], in [2], in test [3], in test [4], in [5] and in test [6] was “inactive” in each case. Moreover, the Potency result in test [7], in test [8] and in test [9] was “inactive” throughout.

Consider `N=C(N)c1ccccc1`, for which the Potency result in [1], in [2], in test [3], in test [4], in [10] and in test [6] was “inactive” in each case. Besides, the Potency entry in [7] and in [8] was “inactive” each time.

On to `COC(C)(C)CCCC(C)CC=O` (stereo not drawn), for which the Potency result in test [1], in test [2], in [3], in test [4], in test [5] and in test [6] was “inactive” throughout. Besides, the Potency result in test [7], in test [8] and in [9] was “inactive” in each case.

As to `C[C@H](NC(CCc1ccccc1)C(=O)O)C(=O)N1CCC[C@H]1C(=O)O` (stereo partly drawn), the Potency result in [1], in test [2], in test [3], in test [4], in [5] and in test [6] was “inactive” each time. The Potency entry in test [7], in test [8] and in [9] was “inactive” in each case.

Take `CCCCCCCCCCCCCCCCC`: the Potency result in [1], in [2], in [3], in [4], in [5] and in [7] was “inactive” throughout. The Potency result in [8] is “inactive”.

Turning to `C=CCOCC(CC)(CO)COCC=C`, the Potency result in [1], in test [2], in test [3], in [4], in [5] and in [10] was “inactive” throughout. Further, the Potency result in [7], in test [8] and in test [9] was “inactive” each time.

Take `O=C1CCCC(=O)C1`: the Potency entry in test [1], in test [2], in [3], in test [4], in test [5] and in test [10] was “inactive” in each case. Further, the Potency entry in [7], in [8] and in [9] was “inactive” throughout.

As for `CC(=O)CC(C)C`, the Potency entry in test [1], in test [2], in test [3], in test [4], in [5] and in [6] was “inactive” throughout. Moreover, the Potency result in test [7], in test [8] and in [9] was “inactive” each time.

Consider `OCCCC1CCCCC1`, for which the Potency entry in [1], in [2], in [3], in test [4], in test [5] and in test [6] was “inactive” each time. Besides, the Potency entry in test [7], in [8] and in test [9] was “inactive” each time.

For `CS(=O)(=O)O`, the Potency result in test [1], in test [2], in test [3], in test [4], in test [5] and in [6] was “inactive” throughout. Also, the Potency result in test [7], in test [8] and in test [9] was “inactive” throughout.

On to `CC/C=C\CC/C=C/CO`, for which the Potency result in test [1], in test [2], in [3], in [4], in [5] and in test [10] was “inactive” in each case. Also, the Potency result in [7], in [8] and in test [9] was “inactive” each time.

For `COC(=O)CC(C)=O`, the Potency entry in test [1], in [2], in test [3], in test [4], in test [10] and in test [6] was “inactive” in each case. Moreover, the Potency result in test [7], in [8] and in [9] was “inactive” throughout.

Regarding `CC(C)(O)C(=O)c1ccccc1`, the Potency result in test [1], in [2], in test [3], in test [4], in [5] and in [10] was “inactive” throughout. Moreover, the Potency entry in [7], in test [8] and in [9] was “inactive” each time.

On to `CC(=O)OCC(CCn1cnc2cnc(N)nc21)COC(C)=O`, for which the Potency result in test [1], in [2], in [3], in [4], in test [5] and in [6] was “inactive” throughout. Moreover, the Potency entry in [7], in test [8] and in test [9] was “inactive” in each case.

Consider `c1ccc([C@H]2CN3CCSC3=N2)cc1`, for which the Potency entry in test [1], in test [2], in test [3], in test [4], in [5] and in test [6] was “inactive” throughout. Further, the Potency result in [7], in test [8] and in test [9] was “inactive” in each case.

On to `N=C(N)c1ccc(OCCCOc2ccc(C(=N)N)cc2)cc1`, for which the Potency result in test [1], in test [2], in test [3], in test [4], in test [5] and in test [6] was “inactive” each time. Moreover, the Potency entry in [7], in test [8] and in [9] was “inactive” throughout.

As to `CCOc1ccc(C(=O)OCCN(CC)CC)cc1`, the Potency entry in [1], in test [2], in test [3], in test [4], in [5] and in test [10] was “inactive” throughout. In addition, the Potency entry in test [7], in test [8] and in test [9] was “inactive” in each case.

As to `CC(C)NCC(O)c1ccc(NS(C)(=O)=O)cc1` (stereo not drawn), the Potency entry in [1], in [2], in [3], in test [4], in [5] and in test [10] was “inactive” throughout. The Potency entry in [7], in [8] and in test [9] was “inactive” each time.

Regarding `CC(C)=CCCC(C)CC(=O)O` (stereo not drawn), the Potency result in test [1], in [2], in [3], in test [4], in [10] and in test [6] was “inactive” in each case. In addition, the Potency entry in test [7] and in test [8] was “inactive” throughout.

In the case of `CC(=O)OCC(=O)[C@@]1(O)CCC2C3CCC4=CC(=O)CC[C@]4(C)C3[C@@H](O)C[C@@]21C` (stereo partly drawn), the Potency result in [1], in [2], in [3], in test [4], in [5] and in test [10] was “inactive” throughout. In addition, the Potency result in test [7] and in test [9] was “inactive” throughout. In test [8], the Potency was 2390 nM (active).

Turning to `O=C[C@H](O)[C@@H](O)[C@H](O)[C@H](O)CO`, the Potency result in test [1], in [2], in [3], in test [4], in test [5] and in test [6] was “inactive” in each case. In addition, the Potency result in test [7], in test [8] and in [9] was “inactive” each time.

As to `CC1(C)CO[C@@H](CC(=O)O)CN1`, the Potency result in [1], in [2], in test [3], in [4], in [5] and in test [7] was “inactive” throughout. The Potency result in [8] is “inactive”.

`CCCCCCCCCCCCN(CCCCCCCCCCCC)CCCCCCCCCCCC`: the Potency result in test [1], in [2], in test [3], in test [4], in test [5] and in [10] was “inactive” in each case. In addition, the Potency entry in test [7], in test [8] and in [9] was “inactive” each time.

Regarding `CC(C)(c1ccc(O)cc1)c1ccc(O)cc1`, the Potency entry in test [1], in test [2], in [3], in test [4], in test [5] and in test [6] was “inactive” throughout. Also, the Potency result in test [7], in test [8] and in test [9] was “inactive” in each case.

With `CCC(C)C1CCCCC1=O` (stereo not drawn), the Potency entry in test [1], in test [2], in [3], in test [4], in [5] and in [10] was “inactive” throughout. In addition, the Potency entry in [7], in [8] and in test [9] was “inactive” each time.

For the compound `CCOC(=O)C(=O)OCC`, the Potency result in test [1], in test [2], in test [3], in test [4], in test [10] and in [6] was “inactive” throughout. The Potency result in test [7], in [8] and in test [9] was “inactive” throughout.
